From PubChem BioAssay (NCATS) come the findings set out here.

A number with no mark means an inactive call. Results filed as inconclusive are left out. Where a call stands in place of a potency, no number is given. Activity calls are given as the source filed them. Calls follow the shape of the dose curve; as a rule, active = well fitted inhibition curve with a large enough effect; inconclusive = small, poorly fitted or top-dose-only effect; inactive = no such curve, though single readings can be large or run the other way.

Sequence of Single-stranded DNA cytosine deaminase (Homo sapiens) (Q9GZX7 whole entry, looked up): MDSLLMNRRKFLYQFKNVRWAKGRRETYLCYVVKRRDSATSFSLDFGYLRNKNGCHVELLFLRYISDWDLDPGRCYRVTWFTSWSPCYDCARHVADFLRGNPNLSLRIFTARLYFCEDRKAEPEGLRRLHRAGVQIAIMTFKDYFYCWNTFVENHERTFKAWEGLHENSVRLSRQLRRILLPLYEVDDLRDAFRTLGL

The first test deals with Single-stranded DNA cytosine deaminase (Homo sapiens) (UniProt Q9GZX7). Briefly: Validation qHTS assay for inhibitors of Activation Induced Cytidine Deaminase (AID): AID signal (AID 1347429). The settings on record: Recombinant AID, FRET ssDNA deamination with UDG, fluorescence; series mostly up to 115 µM. The procedure, abridged:
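AID+UDG coupled FRET deamination; cpds up to 114 uM final; DJC20/DJC23 substrate, 4 hr RT; NaOH stop, 30 min RT; read Ex 540/Em 590.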
On to `NC1CCN(c2cccc(Cl)n2)CC1`, for which the Potency result is “inactive”. On to `CNCC(O)c1ccc(O)c(O)c1` (stereo unspecified), for which the Potency result is “inactive”. For the compound `CCCCCCCCCCCCCCCC(=O)NCCO`, the Potency result was “inactive”.

On to `CCN(CC)CCCC(C)Nc1c2ccc(Cl)cc2nc2ccc(OC)cc12` (stereo unspecified), for which the Potency entry was “inactive”.

On to `CN(C)CC[C@@H](c1ccc(Cl)cc1)c1ccccn1`, for which the Potency result is “inactive”.

For the compound `COc1ccc(Cl)cc1C(=O)NCCc1ccc(S(=O)(=O)NC(=O)NC2CCCCC2)cc1`, the Potency entry is “inactive”. `CC[C@H]1CN2CCc3cc(OC)c(OC)cc3[C@@H]2C[C@@H]1C[C@H]1NCCc2cc(OC)c(OC)cc21`: the Potency result was “inactive”. Still for that read-out and setting: for `OCCN1CCN(CCCN2c3ccccc3Sc3ccc(Cl)cc32)CC1` the value was “inactive”. Consider `CC1=C(CC(=O)O)c2cc(F)ccc2/C1=C\c1ccc(S(C)=O)cc1` (stereo unspecified), for which the Potency entry was “inactive”. As to `CSc1ccc2c(c1)C(N1CCN(C)CC1)Cc1ccccc1S2` (stereo unspecified), the Potency result was “inactive”. For the compound `N=c1c[n+](N2CCOCC2)[n-]o1`, the Potency entry is “inactive”. With `NC(N)=NCCC[C@H](N)C(=O)O`, the Potency result was “inactive”.

With `COC(=O)C1=C(C)NC(C)=C(C(=O)OC)C1c1ccccc1[N+](=O)[O-]`, the Potency entry was “inactive”.

Test system in another test: not listed separately
Briefly: Primary qHTS for inhibitors of La Crosse Virus (LACV) - induced cell death in SH-SY5Y cells (AID 1508616).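 Also: top concentration of the series differs between compounds; higher means more rescue of cells from virus-induced death.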 The settings on record: SH-SY5Y LACV cytopathicity rescue, ATP luminescence, 6 d; series mostly up to 4.29 µM. The procedure, abridged: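 Cytopathicity rescue screen: compounds pinned onto SH-SY5Y cells, which are then infected with LACV (MOI 0.01) and held 6 days at 37C. Percent activity is scaled between infected DMSO control and uninfected DMSO control.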
In general terms: qHTS replaces the single test concentration by a dilution series.
Regarding `Cn1c(=O)c2c(ncn2CC2OCCO2)n(C)c1=O`, the compound was called inactive.

For `NC1CCN(c2cccc(Cl)n2)CC1`, the compound was called inactive. In the case of `CNCC(O)c1ccc(O)c(O)c1` (stereo unspecified), the result was inactive.

For the compound `C[C@H]1O[C@@H](n2cc(F)c(=O)[nH]c2=O)[C@H](O)[C@@H]1O`, the call was inactive.

In the case of `CCCCCCCCCCCCCCCC(=O)NCCO`, the compound was called inactive. For `CCN(CC)CCNC(=O)c1c(C)[nH]c(/C=C2\C(=O)Nc3ccc(F)cc32)c1C`, the call was inactive.

Consider `Cc1cc(C(C#N)c2ccc(Cl)cc2)c(Cl)cc1NC(=O)c1cc(I)cc(I)c1O` (stereo unspecified), for which the call was inactive. `CCCCN(CCCC)CC(O)c1cc(Cl)cc2c1-c1ccc(Cl)cc1/C2=C/c1ccc(Cl)cc1` (stereo unspecified): the outcome was inactive. As to `CC(=O)c1ccc2c(c1)N(CCCN(C)C)c1ccccc1S2`, the result was inactive. As to `O=C1O[C@H]([C@@H](O)CO)C(O)=C1O`, the call was inactive. As to `O=C1c2c(O)cccc2Cc2cccc(O)c21`, the compound was called inactive. For the compound `CCCCCCCCCCCCOS(=O)(=O)O`, the result was inactive. On to `Cc1ncc(COP(=O)(O)O)c(C=O)c1O`, for which the call was inactive.

Regarding `CCN(CC)CCCC(C)Nc1c2ccc(Cl)cc2nc2ccc(OC)cc12` (stereo unspecified), the outcome was inactive.

Take `CN(C)CC[C@@H](c1ccc(Cl)cc1)c1ccccn1`: the result was inactive. As to `COc1ccc(Cl)cc1C(=O)NCCc1ccc(S(=O)(=O)NC(=O)NC2CCCCC2)cc1`, the compound was classed as inactive. For the compound `CC(=O)NC(Cc1ccccc1)C(=O)O` (stereo unspecified), the result was inactive.

With `CC(C)(C)C(=O)NCCCC(=O)O`, the compound was called inactive. On to `NC1[C@H]2CN(c3nc4c(cc3F)c(=O)c(C(=O)O)cn4-c3ccc(F)cc3F)C[C@@H]12` (stereo partly specified), for which the result was inactive. Same read-out and setting: the result for `OCCN1CCN(CCCN2c3ccccc3Sc3ccc(Cl)cc32)CC1` reads “inactive”; that for `CC(C)c1c(C(=O)Nc2ccccc2)c(-c2ccccc2)c(-c2ccc(F)cc2)n1CC[C@@H](O)C[C@@H](O)CC(=O)O`, “inactive”; that for `C[C@H](NC(CCc1ccccc1)C(=O)O)C(=O)N1CCC[C@H]1C(=O)O` (stereo partly specified), “inactive”.

On to `CCCOC(=O)c1ccccc1`, for which the compound was classed as inactive. As to `Cc1c(O)cccc1C(=O)N[C@@H](CSc1ccccc1)[C@H](O)CN1C[C@H]2CCCC[C@H]2C[C@H]1C(=O)NC(C)(C)C`, the compound was classed as inactive. For `NCCNCCNCCN`, the compound was called inactive. Same read-out and setting: for `CC1=C(CC(=O)O)c2cc(F)ccc2/C1=C\c1ccc(S(C)=O)cc1` (stereo unspecified) the value was “inactive”; for `CSc1ccc2c(c1)C(N1CCN(C)CC1)Cc1ccccc1S2` (stereo unspecified), “inactive”. As for `N=c1c[n+](N2CCOCC2)[n-]o1`, the result was inactive. As for `CN1CCC[C@@H]1Cc1c[nH]c2ccc(CCS(=O)(=O)c3ccccc3)cc12`, the outcome was inactive. Turning to `NC(N)=NCCC[C@H](N)C(=O)O`, the call was inactive. Regarding `N[C@@H](CSSC[C@H](N)C(=O)O)C(=O)O`, the activity change is -4.86% [at 0.0343 µM].

Consider `O=C1NC(=O)[C@@]2(CCOc3ccc(F)cc32)N1`, for which the compound was called inactive. Consider `COC(=O)C1=C(C)NC(C)=C(C(=O)OC)C1c1ccccc1[N+](=O)[O-]`, for which the compound was classed as inactive.
